Measured values taken from PubChem BioAssay AID1159580 (chemical genetic matrix, 2015).
Out of some 5,500 compounds screened, about 2,000 (36%) were called active. About 18% were inconclusive and are not listed. Rule as the data show it: active = normalized growth mostly below about 0.91 (no sharp cut-off); inconclusive = no clear call, values can overlap the other calls; inactive = mostly above about 0.92. The list shows a part of the results.

Test: chemical genetic growth profiling, strain panel (AID 1159580);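 also: tested at 20 µM; growth read once vehicle control cultures reached saturation at 30 °C; 1 = growth at the plate median or of vehicle wells; lower values mean less growth of the strain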
Conditions: S. cerevisiae deletion strains, growth OD

Measured: normalized growth

O=C(O)c1cc(O)c2c(c1)C(=O)c1cc(O)cc(O)c1C2=O
inactive: locus YBR021W, strain FUR4, stronger effect = lower value 0.97 | locus YBR229C, strain ROT2, stronger effect = lower value 0.92 | locus YCL029C, strain bik1, stronger effect = lower value 0.932 | locus YDL035C, strain GPR1, stronger effect = lower value 0.908 | locus YDL074C, strain BRE1, stronger effect = lower value 0.933 | locus YDL101C, strain DUN1, stronger effect = lower value 0.931 | locus YDL192W, strain arf1, stronger effect = lower value 0.926 | locus YDR101C, strain arx1, stronger effect = lower value 0.948 | locus YDR150W, strain NUM1, stronger effect = lower value 0.939 | locus YDR162C, strain NBP2, stronger effect = lower value 0.873 | locus YDR318W, strain mcm21, stronger effect = lower value 0.93 | locus YDR388W, stronger effect = lower value 0.938 | locus YEL061C, strain CIN8, stronger effect = lower value 0.934 | locus YER155C, strain BEM2, stronger effect = lower value 0.968 | locus YER167W, strain BCK2, stronger effect = lower value 0.939 | locus YGL078C, strain dbp3, stronger effect = lower value 0.954 | locus YGL086W, strain mad1, stronger effect = lower value 0.971 | locus YGL248W, strain PDE1, stronger effect = lower value 0.956 | locus YGR135W, strain pre9, stronger effect = lower value 0.923 | locus YGR252W, strain gcn5, stronger effect = lower value 0.816 | locus YHR079C, strain IRE1 (second series), stronger effect = lower value 0.949 | locus YHR094C, strain hxt1, stronger effect = lower value 0.938 | locus YHR129C, strain ARP1, stronger effect = lower value 0.957 | locus YHR200W, strain rpn10, stronger effect = lower value 0.939 | locus YIL066C, strain RNR3, stronger effect = lower value 0.923 | locus YIL073C, strain SPO22, stronger effect = lower value 0.914 | locus YIR030C, strain dcg1, stronger effect = lower value 0.939 | locus YJL095W, strain BCK1, stronger effect = lower value 0.945 | locus YJL134W, strain LCB3, stronger effect = lower value 0.95 | locus YJL187C, strain SWE1 (second series), stronger effect = lower value 0.952 | locus YJR043C, strain POL32, stronger effect = lower value 0.864 | locus YKL009W, strain mrt4, stronger effect = lower value 0.967 | locus YKL190W, strain CNB1, stronger effect = lower value 0.95 | locus YLR039C, strain RIC1, stronger effect = lower value 0.879 | locus YLR058C, strain SHM2, stronger effect = lower value 0.91 | locus YLR102C, strain apc9, stronger effect = lower value 0.945 | locus YLR262C, strain YPT6, stronger effect = lower value 0.814 | locus YLR268W, strain sec22, stronger effect = lower value 0.938 | locus YLR330W, strain CHS5, stronger effect = lower value 0.926 | locus YLR342W, strain FKS1 (second series), stronger effect = lower value 0.921 | locus YLR371W, strain rom2, stronger effect = lower value 0.945 | locus YML016C, strain PPZ1, stronger effect = lower value 0.944 | locus YMR078C, strain ctf18, stronger effect = lower value 0.939 | locus YMR223W, strain ubp8, stronger effect = lower value 0.92 | locus YMR307W, strain GAS1, stronger effect = lower value 0.872 | locus YNL067W, strain RPL9B, stronger effect = lower value 0.977 | locus YNL153C, strain GIM3, stronger effect = lower value 0.955 | locus YNL233W, strain BNI4, stronger effect = lower value 0.95 | locus YNL271C, strain bni1, stronger effect = lower value 0.93 | locus YNL307C, strain MCK1, stronger effect = lower value 0.931 | locus YNL322C, strain KRE1, stronger effect = lower value 0.94 | locus YNR052C, strain pop2, stronger effect = lower value 0.977 | locus YOL006C, strain TOP1, stronger effect = lower value 1.02 | locus YOL012C, strain htz1 0.738 | locus YOL147C, strain pex11, stronger effect = lower value 0.939 | locus YOR061W, strain CKA2, stronger effect = lower value 0.916 | locus YOR069W, strain VPS5, stronger effect = lower value 0.957 | locus YOR136W, strain idh2, stronger effect = lower value 0.929 | locus YOR184W, strain ser1, stronger effect = lower value 0.893 | locus YOR316C, strain cot1, stronger effect = lower value 0.94 | locus YPL241C, strain CIN2, stronger effect = lower value 0.943 | locus YPR119W, strain clb2, stronger effect = lower value 0.951 | locus YPR141C, strain kar3, stronger effect = lower value 0.916 | locus YPR163C, strain tif3, stronger effect = lower value 0.938 | strain wtn01, stronger effect = lower value 0.948
active: locus YDL185W, strain tfp1, stronger effect = lower value 0.842 | locus YDR502C, strain sam2, stronger effect = lower value 0.903 | locus YER110C, stronger effect = lower value 0.881 | locus YHR030C, strain SLT2, stronger effect = lower value 0.913 | locus YIL125W, strain kgd1, stronger effect = lower value 0.915 | locus YJL168C, strain set2, stronger effect = lower value 0.912 | locus YKL068W, stronger effect = lower value 0.913 | locus YKL085W, strain MDH1 (second series), stronger effect = lower value 0.888 | locus YKL085W, strain MDH1, stronger effect = lower value 0.888 | locus YKR001C, strain vps1, stronger effect = lower value 0.838 | locus YLR418C, strain cdc73, stronger effect = lower value 0.766 | locus YML032C, strain rad52, stronger effect = lower value 0.899 | locus YML124C, strain tub3, stronger effect = lower value 0.93 | locus YNL250W, strain rad50, stronger effect = lower value 0.863 | locus YNL298W, strain CLA4, stronger effect = lower value 0.894 | locus YOR144C, strain elg1, stronger effect = lower value 0.91 | locus YPR167C, strain met16, stronger effect = lower value 0.91
